Assay results reported in PubChem BioAssay.
A number with no mark means an inactive call. The source made the active and inactive calls.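 The calls were made as follows, unless noted: active = mean inhibition above 46.68%, the untreated control wells mean plus 3 SD; inactive = the rest.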

Tests used:
[1] = molecular target: Nuclear receptor coactivator 3 (Homo sapiens) (UniProt Q9Y6Q9); experiment: SRC3 coactivator transcriptional activity inhibitors, confirmation, cell-based, luminescence, quadruplicate (AID 588792;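 active = mean inhibition over 43.08%, the solvent-only control mean plus 3 SD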;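 also: 0% = DMSO treated cells and 100% = gossypol at 36 µM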); conditions: HEK293 GAL4-SRC3 luciferase reporter, at 3.6 µM, hits give high values
Sequence of Nuclear receptor coactivator 3 (Homo sapiens) (Q9Y6Q9 whole entry, looked up, the tested form may be a part): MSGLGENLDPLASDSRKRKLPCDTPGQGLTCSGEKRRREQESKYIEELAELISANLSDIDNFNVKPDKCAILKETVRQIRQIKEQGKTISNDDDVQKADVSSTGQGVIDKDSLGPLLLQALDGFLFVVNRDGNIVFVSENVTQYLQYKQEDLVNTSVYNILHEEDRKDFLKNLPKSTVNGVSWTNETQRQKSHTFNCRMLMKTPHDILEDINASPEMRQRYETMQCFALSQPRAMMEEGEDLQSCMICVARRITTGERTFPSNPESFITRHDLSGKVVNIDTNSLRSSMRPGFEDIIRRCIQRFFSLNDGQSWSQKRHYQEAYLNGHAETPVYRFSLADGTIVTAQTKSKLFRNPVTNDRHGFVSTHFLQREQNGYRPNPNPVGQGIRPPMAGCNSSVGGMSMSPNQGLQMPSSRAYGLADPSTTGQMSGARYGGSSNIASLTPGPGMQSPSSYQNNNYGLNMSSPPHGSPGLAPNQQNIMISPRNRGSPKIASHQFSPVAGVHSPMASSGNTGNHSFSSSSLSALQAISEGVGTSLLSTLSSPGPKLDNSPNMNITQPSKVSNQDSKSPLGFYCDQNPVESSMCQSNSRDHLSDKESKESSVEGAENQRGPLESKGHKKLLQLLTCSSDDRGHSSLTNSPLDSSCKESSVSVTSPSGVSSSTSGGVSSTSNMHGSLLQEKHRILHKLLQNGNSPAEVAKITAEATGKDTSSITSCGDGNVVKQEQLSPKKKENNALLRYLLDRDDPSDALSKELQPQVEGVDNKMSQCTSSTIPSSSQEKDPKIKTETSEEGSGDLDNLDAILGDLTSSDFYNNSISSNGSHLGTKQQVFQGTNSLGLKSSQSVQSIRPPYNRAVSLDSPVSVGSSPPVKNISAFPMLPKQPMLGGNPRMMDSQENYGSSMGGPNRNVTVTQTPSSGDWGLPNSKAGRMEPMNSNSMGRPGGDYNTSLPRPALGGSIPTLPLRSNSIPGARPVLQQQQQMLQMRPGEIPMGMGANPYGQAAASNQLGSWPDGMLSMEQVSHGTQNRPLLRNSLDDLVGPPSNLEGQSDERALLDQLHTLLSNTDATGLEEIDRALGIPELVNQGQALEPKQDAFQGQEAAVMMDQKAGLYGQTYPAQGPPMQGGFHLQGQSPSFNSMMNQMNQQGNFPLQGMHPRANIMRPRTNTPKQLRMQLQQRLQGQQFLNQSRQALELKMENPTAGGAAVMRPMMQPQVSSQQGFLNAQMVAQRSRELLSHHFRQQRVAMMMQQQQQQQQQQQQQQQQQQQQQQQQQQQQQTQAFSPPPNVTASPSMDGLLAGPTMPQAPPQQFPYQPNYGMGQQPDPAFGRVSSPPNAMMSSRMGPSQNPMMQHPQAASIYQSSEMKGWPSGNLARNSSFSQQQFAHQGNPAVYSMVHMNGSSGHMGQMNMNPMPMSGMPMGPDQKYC

[2] = test system: transactivating tegument protein VP16 (Human herpesvirus 1), Gal4-VP16 luciferase reporter; experiment: VP16 transactivation inhibitors, counter-screen for SRC3 inhibitor project, cell-based, luminescence, high throughput (AID 588794; in the data active = inhibition above about 30%); conditions: mammalian cells, VP16-driven luciferase reporter luminescence; at 3.6 µM; hits give high values
[3] = molecular target: Nuclear receptor coactivator 1 (Homo sapiens) (UniProt Q15788); experiment: SRC1 coactivator transcriptional activity inhibitors, confirmation, cell-based, luminescence, quadruplicate (AID 588820); conditions: HEK293 GAL4-SRC1 luciferase reporter, at 3.6 µM, hits give high values;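 also: 0% = DMSO wells and 100% = gossypol 36 µM treated wells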
Sequence of Nuclear receptor coactivator 1 (Homo sapiens) (Q15788 whole entry, looked up, the tested form may be a part): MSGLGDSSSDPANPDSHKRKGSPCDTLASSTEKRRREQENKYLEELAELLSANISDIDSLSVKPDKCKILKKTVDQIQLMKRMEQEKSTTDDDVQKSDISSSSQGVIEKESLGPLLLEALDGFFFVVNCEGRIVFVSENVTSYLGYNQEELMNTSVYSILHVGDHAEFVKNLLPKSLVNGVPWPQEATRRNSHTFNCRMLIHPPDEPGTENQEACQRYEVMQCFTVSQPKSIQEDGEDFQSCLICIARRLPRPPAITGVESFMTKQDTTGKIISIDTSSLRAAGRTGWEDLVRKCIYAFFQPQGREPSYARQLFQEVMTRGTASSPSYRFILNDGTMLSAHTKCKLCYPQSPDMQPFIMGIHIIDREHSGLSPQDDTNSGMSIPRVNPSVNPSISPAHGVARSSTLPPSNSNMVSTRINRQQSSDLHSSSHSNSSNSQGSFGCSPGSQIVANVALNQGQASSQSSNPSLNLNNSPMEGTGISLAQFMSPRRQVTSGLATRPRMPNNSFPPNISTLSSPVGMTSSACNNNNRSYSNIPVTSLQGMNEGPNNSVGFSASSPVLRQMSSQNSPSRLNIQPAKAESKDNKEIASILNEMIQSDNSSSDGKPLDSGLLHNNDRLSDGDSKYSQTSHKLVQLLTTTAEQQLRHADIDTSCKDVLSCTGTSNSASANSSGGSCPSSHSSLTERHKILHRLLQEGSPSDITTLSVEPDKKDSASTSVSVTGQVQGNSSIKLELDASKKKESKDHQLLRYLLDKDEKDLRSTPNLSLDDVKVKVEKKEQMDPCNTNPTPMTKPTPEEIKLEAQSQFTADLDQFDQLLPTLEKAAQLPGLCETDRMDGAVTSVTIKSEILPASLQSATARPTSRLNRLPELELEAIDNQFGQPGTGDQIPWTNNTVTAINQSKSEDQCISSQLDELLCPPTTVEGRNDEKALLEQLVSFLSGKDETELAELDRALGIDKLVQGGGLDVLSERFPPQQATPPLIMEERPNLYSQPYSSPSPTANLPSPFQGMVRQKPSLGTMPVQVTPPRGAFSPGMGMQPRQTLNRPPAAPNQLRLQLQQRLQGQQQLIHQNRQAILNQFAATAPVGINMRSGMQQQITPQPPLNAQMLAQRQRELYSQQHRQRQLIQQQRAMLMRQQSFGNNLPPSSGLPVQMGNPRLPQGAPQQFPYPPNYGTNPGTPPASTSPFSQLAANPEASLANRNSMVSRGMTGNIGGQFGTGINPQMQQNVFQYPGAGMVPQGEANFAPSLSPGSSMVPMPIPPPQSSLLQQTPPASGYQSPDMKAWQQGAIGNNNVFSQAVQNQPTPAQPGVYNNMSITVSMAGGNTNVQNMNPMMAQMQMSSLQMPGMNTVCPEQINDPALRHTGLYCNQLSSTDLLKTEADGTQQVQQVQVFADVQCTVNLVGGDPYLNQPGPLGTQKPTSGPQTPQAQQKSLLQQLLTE

[4] = VP16 transactivation inhibitors, counter-screen for SRC1 inhibitor project, cell-based, luminescence, high throughput (AID 588824; in the data active = inhibition above about 25%); conditions: cell-based VP16 transactivation luciferase luminescence; at 3.6 µM; hits give high values

| Structure (SMILES) | inhibition [1] | inhibition [2] | inhibition [3] | inhibition [4] |
| --- | --- | --- | --- | --- |
| CC(C)(C)c1nnc(N/N=C/c2cc(Br)ccc2O)n(N)c1=O | 79% (active) | 69.2% (active) | 72% (active) | 63% (active) |
| CN(CC1CCCO1)S(=O)(=O)c1ccc(C(=O)Nc2nc3cc4c(cc3s2)OCO4)cc1 (centres undefined) | 14.7% | 39.8% (active) | 0.14% | 39.8% (active) |
| O=C(Nc1scc(-c2ccc(Br)cc2)c1C(=O)O)c1ccccc1F | 10.7% | 15.8% | -17.2% | 10.7% |
| O=[N+]([O-])c1ccc(NC(c2ccccc2)c2ccc3cccnc3c2O)cc1 (centres undefined) | 65% (active) | 58.8% (active) | 65.4% (active) | 71.2% (active) |
| O=C(NC1CCCN(Cc2ccccc2F)C1)c1cccc(N2CCCC2=O)c1 (centres undefined) | 3.31% | -7.69% | -4.75% | -1.08% |
| COc1ccc(-c2coc3c(C(=O)Nc4cc(OC)c(OC)c(OC)c4)cccc23)c(C)c1 | 19.8% | 29.8% (active) | 0.16% | 31.8% (active) |
| NC(=O)N=Nc1c2[nH]c3ccccc3nc-2c2ccccc12 | -8.03% | 45% (active) | -11.8% | 48.8% (active) |
| O=C(CCc1ccccc1)NC(c1cccs1)c1cc(Cl)c2cccnc2c1O (centres undefined) | 55.5% (active) | 42% (active) | 45% | 45.9% (active) |
| CC(=O)N1CCN(c2ncnc3ccccc23)CC1 | 29.2% | 26.3% | 45.1% | 26.3% (active) |
| Cc1ccc(S(=O)(=O)N2CCOCC2)cc1NC(=O)CN1CCN(c2ccc(O)cc2)CC1 | 12.4% | -1.58% | -6.12% | 11.1% |
| CC(O)CC(C(=O)NNc1ccccc1)C(=O)NNc1ccccc1 (centres undefined) | 10.1% | 16% | -6.15% | 13.1% |
| Cc1cc(CNC(=O)c2cccc([N+](=O)[O-])c2C)c2ccccc2n1 | 13.9% | 41.2% (active) | 16% | 35.8% (active) |
| COc1ccc(-n2c(=S)[nH]c3cc(C(=O)Nc4ccc(F)cc4)ccc3c2=O)c(OC)c1 | 19.7% | 40.8% (active) | 26.5% | 44.6% (active) |
| Cc1ccc(S(=O)(=O)N2C[C@@H]3CCCC[C@@H]3[C@@H](C)[C@H]2c2cn(Cc3ccccc3)c3ncccc23)cc1 | 22.3% | 47.6% (active) | 25.8% | 42.2% (active) |
| COc1cccc2nc3c(C(=O)NCCN(C)C)cccc3cc12 | 35.9% | 39.9% (active) | 46.5% | 32.7% (active) |
| CCOC(=O)c1ccccc1OC(=O)NNc1ccccc1 | 15.6% | 46.1% (active) | 11.2% | 38.8% (active) |
| CC(C)CCNC(=O)C(c1ccncc1)N(Cc1cccs1)C(=O)Cn1nnc(-c2ccc(F)cc2)n1 (centres undefined) | 66.2% (active) | 54.1% (active) | 46.3% | 52.2% (active) |
| COc1ccc(-c2cn[nH]c2N)c(OC)c1 | 59.7% (active) | 50.5% (active) | 43.9% | 41.7% (active) |
| O=C(N/N=C/c1ccccc1O)c1cccc(C(F)(F)F)c1 | 57.9% (active) | 43.2% (active) | 65.9% (active) | 48.8% (active) |
| CCCCCCCCCn1c2c(c(=N)c3c1CCC3)CCC2 | 89.7% (active) | 85.2% (active) | 71.4% (active) | 84.8% (active) |
| COc1cccc(/C=N/NC(=O)c2cc3c(OC)cccc3[nH]2)c1O | 28.5% | 29% | 37.1% | 26% (active) |
